ERa SRC1 pot = enhancers of ERα–SRC-1 coactivator binding, primary screen, biochemical, TR-FRET, ERα LBD, low estradiol; TR-FRET ERalpha-LBD/SRC-Cy5 coactivator binding, 2 h; 100 = basal binding, no effect; coactivator binding (% of control), % at 25.6 µM; Estrogen receptor (Homo sapiens), P03372; AID 639, 2007; hit rate 1.3% among 86,000; in the data active = activity above about 200%;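 also: binding measured in presence of low estradiol as agonist stimulus; 0% = peptide alone without receptor and 100% = receptor with peptide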
LYP act = LYP phosphatase activators, primary screen, biochemical, DiFMUP fluorescence, 2 µM. AID 697, 2007. Tyrosine-protein phosphatase non-receptor type 22 (Homo sapiens), Q9Y2R2. activation, % at 2 µM. hit rate 0.11% among 96,000. recombinant LYP; 0 = plate median, 100 = signal doubled;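 active = activation at 2 µM above a set limit, the mean plus 5 SD, cut at about 37% in these data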
ERa SRC1 inh = ERα–SRC-1 coactivator interaction inhibitors, primary screen, biochemical, TR-FRET, ERα LBD, estradiol-bound; Estrogen receptor (Homo sapiens), P03372; TR-FRET ER-alpha LBD / SRC-1 peptide; inhibition, % at 25.6 µM; hit rate 1.7% among 86,000; AID 629, 2007; in the data active = inhibition above about 50%;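 also: 0% = receptor plus peptide control and 100% = peptide only without receptor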
FAK blocker = FAK kinase inhibitors, primary screen, biochemical; Focal adhesion kinase 1 (Homo sapiens), Q05397; hit rate 0.84% among 97,000; inhibition, %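 (tested at 7 µM)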; AID 727, 2007; biochemical FAK kinase activity assay;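 also: 0% = DMSO and 100% = reference compound high control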
PTPN22 inh 2 = PTPN22 phosphatase inhibitors, primary screen, biochemical, DiFMUP fluorescence, 2 µM; Tyrosine-protein phosphatase non-receptor type 22 (Homo sapiens), Q9Y2R2; recombinant LYP catalytic domain; inhibition, % at 2 µM; hit rate 0.21% among 96,000; AID 640, 2007;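 active = inhibition at 2 µM at or above a set limit, the screen mean plus 3 SD, cut at about 24% in these data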;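 also: 0% = DMSO with enzyme and 100% = enzyme fully blocked by orthovanadate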
ERb coact inh = inhibitors of ERβ-SRC1 coactivator interaction, primary screen, biochemical, TR-FRET, ERβ LBD, SRC-1 peptide | Estrogen receptor beta (Homo sapiens), Q92731 | TR-FRET ER-beta LBD / SRC1-Cy5 peptide binding; receptor agonist-loaded with 1 µM estradiol | inhibition, % at 25.6 µM | hit rate 1.3% among 86,000 | AID 633, 2007;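 active = compounds whose percent inhibition of the receptor-coactivator binding signal exceeds about 50% in the single-dose screen, limit read from the data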;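 also: 0% = receptor plus peptide wells without compound and 100% = peptide-only wells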
FAK inh conf = FAK kinase inhibitors, retest, confirmation, biochemical | shares compounds with FAK blocker | FAK kinase biochemical inhibition assay | inhibition, % at 7 µM | hit rate 28% among 750
* marks the source's active call; other numbers are inactive results; . = no result given; [ ] = another dose, or the depositor's remark. This is a sample that favours compounds with a hit; in the whole collection about 3.4% have one here. Rule as the data show it, unless noted: active = inhibition above about 19%; inactive = the rest.

SMILES | ERa SRC1 pot | LYP act | ERa SRC1 inh | FAK blocker | PTPN22 inh 2 | ERb coact inh | FAK inh conf
c1nc(N2CCOCC2)c2c3c(sc2n1)CCCC3 | 105 | -6 | -2 | 28* | 2 | 2 | -1
COc1ccc(-c2oc3ncnc(NCCN4CCOCC4)c3c2-c2ccc(OC)cc2)cc1 | 90 | -14 | 7 | 21* | 12 | 3 | 10
CCCn1c(SCC(=O)Nc2ccccc2Oc2ccccc2)n[nH]c1=O | 105 | 12 | -7 | 1 | -14 | -5 | .
O=C(CCc1ccc(Oc2cc([N+](=O)[O-])cc([N+](=O)[O-])c2)cc1)N1CCCCC1 | . | . | . | -1 | . | . | .
O=C(Nc1cccc(-c2cc3ccccc3oc2=O)c1)c1ccc(Br)o1 | 162 | 4 | 34 | 3 | -4 | 9 | .
CCN(CC)CCCOc1nc(C)nc2c1oc1ccccc12 | 132 | 0 | -7 | 19* | -2 | -18 | 3
O=C1Nc2ccccc2Nc2ncccc21 | . | 2 | . | 39* | 1 | . | 12
COc1cc(-c2nc(-c3ccccc3)c(-c3cccs3)[nH]2)cc(OC)c1O | 34 | 0 | 9 | 3 | 2 | 12 | .
c1ccc2c(-c3ccncc3)c[nH]c2c1 | 103 | 3 | -23 | 21* | -2 | -16 | 9
O=C1Cc2ccccc2C(=O)N1Cc1ccccc1 | 98 | 12 | 4 | 54* | -10 | -11 | 28*
N#Cc1cnn2c1nc(N1CCOCC1)c1ccccc12 | . | 5 | . | 51* | -4 | . | 26*
O=C(Cc1ccccc1)Nc1ccc(N2CCCC2)cc1 | 38 | -7 | 30 | 30* | 9 | 28 | 16
Brc1cccc(-c2nnc(SCc3ccon3)n2-c2ccccc2)c1 | 104 | 1 | -8 | 4 | -4 | -8 | .
O=C(COc1ccc(/C=N/NC(=O)c2cc3ccccc3o2)cc1Br)Nc1ccccc1 | . | -23 | . | 26* | 22 | . | 36*
CCOc1ccc2nc(SCC#N)c(C#N)cc2c1 | 252* | 0 | 12 | 20* | 4 | 12 | 0
CCCCCOC(=O)CSc1nnc(-c2cc(OC)c(OC)c(OC)c2)o1 | 89 | . | 5 | . | . | 3 | .
COc1cccc(N(CC(=O)Nc2ccc3c(c2)OCO3)S(=O)(=O)c2ccccc2)c1 | . | 14 | . | 2 | -16 | . | .
CC1CC(=O)c2cnc(NCC3CCCO3)nc2C1 (configuration not stated) | 102 | 4 | 3 | 4 | -4 | 3 | .
O=C(CSc1nnc(C2CC2)n1Cc1ccccc1)NCc1ccccc1 | 81 | 1 | 11 | -1 | -1 | -10 | .
CCCSc1nc2c(cnn2-c2ccc(Cl)cc2)c(=O)[nH]1 | . | -2 | . | -2 | 0 | . | .
O=c1c(/C=N/O)c(Nc2ccccc2)nc2ccccn12 | 104 | 3 | 3 | 50* | -6 | 9 | 31*
O=C1C2C3C=CC(C3)C2C(=O)N1CCc1ccccc1 (configuration not stated) | 105 | -11 | -8 | -2 | 11 | -10 | .
CCc1ccc2nc(SCC(=O)N(CC)CC)c(C#N)cc2c1 | 105 | 12 | -2 | 41* | -13 | -10 | 27*
O=C1NC(=S)N/C1=C/c1ccc(-c2c(Br)cc([N+](=O)[O-])cc2Br)o1 | . | -14 | . | 36* | 17 | . | 11
CCOC(=O)COc1c(Br)cc(/C=C2\SC(=O)N(CC(=O)N3CCCC3)C2=O)cc1OC | . | -5 | . | 2 | 4 | . | .
SMILES | ERa SRC1 pot | LYP act | ERa SRC1 inh | FAK blocker | PTPN22 inh 2 | ERb coact inh | FAK inh conf
COc1ccc(Cl)cc1NC(=O)CSc1nnc(CN2CCOCC2)n1-c1ccc(Cl)cc1 | 89 | 2 | -1 | 2 | -3 | -7 | .
Cc1nc(-c2ccccc2O)n(-c2ccccc2)n1 | 86 | -2 | -5 | 1 | 3 | -17 | .
Nc1ncnc2oc(-c3ccco3)c(-c3ccco3)c12 | 13 | 4 | 94*[fluorescence artefact?] | 54* | -2 | 88*[fluorescence artefact?] | 32*
Cc1cc(C)c(NC(=O)C2CCCN2C(=O)NC2CCCCC2)c(C)c1 (configuration not stated) | 110 | -4 | -7 | 2 | 1 | -10 | .
Cc1ccc(C(=O)NNC(=O)c2ccc(SCC3CCCO3)c([N+](=O)[O-])c2)cc1 (configuration not stated) | 100 | -6 | 0 | -4 | 8 | 3 | .
CC(C)(C)n1nc(-c2ccc(Cl)cc2)c2c(N)ncnc21 | . | 3 | . | 26* | -6 | . | 12
CCCSc1nnc(NC(=O)Nc2ccccc2)s1 | 116 | . | -4 | . | . | 0 | .
Cc1ccc2nc(NC(=O)C(NS(=O)(=O)c3cccc4nsnc34)C(C)C)sc2c1 (configuration not stated) | 102 | -2 | 6 | 8 | -2 | 0 | .
Cc1cc(C)n2nc(SCc3cc(=O)n4c(C)cccc4n3)nc2n1 | 104 | . | 6 | . | . | 10 | .
COc1ccc(NC(=O)c2cccs2)cc1NC(=O)c1ccco1 | 92 | 4 | -2 | -1 | 0 | -5 | .
O=C1c2ccsc2SCCN1Cc1cccc(Cl)c1 | 100 | -2 | 1 | 1 | 2 | -1 | .
CCCSc1nc(C)c(-c2csc(C(C#N)=C3CCCC3)n2)cc1C#N | 78 | -27 | 69* | 28* | 26* | 49 | 2
COc1ccc(/C=N/NC(=O)c2ccn[nH]2)cc1COc1ccc(Cl)cc1Cl | . | -4 | . | 21* | 8 | . | 8
CC1CCN(C(=O)Cc2nn(C)c(=O)c3ccccc23)CC1 | 121 | 20 | 9 | 2 | -22 | -2 | .
COC(=O)C(C(=O)OC)C(C(C)C)C(C(=O)OC)C(=O)OC | 99 | 8 | -6 | -2 | -9 | -4 | .
O=C(NC1CCCC1)c1ccc2nc(-c3ccco3)c(-c3ccco3)nc2c1 | 11 | -3 | 94*[fluorescence artefact?] | 19* | 4 | 93*[fluorescence artefact?] | 3
COc1ccc(-c2oc3ncn(CCN4CCOCC4)c(=N)c3c2-c2ccc(OC)cc2)cc1 | 120 | -3 | -5 | 20* | 0 | -10 | 1
COc1ccc(OC)c(C2/C(=C(\O)c3c(C)nc4ccccn34)C(=O)C(=O)N2CCCN(C)C)c1 (configuration not stated) | 108 | . | -10 | . | . | -13 | .
CC(C)(C)n1nc(-c2ccc(F)cc2)c2c(N)ncnc21 | . | 1 | . | 32* | -3 | . | 8
O=C(Nc1ccc(N2CCCC2)cc1)C(c1ccccc1)c1ccccc1 | 7 | -12 | 60* | 46* | 12 | 27 | 29*
Cc1ccc(NC(=O)CCC(=O)NNC(=O)C(c2ccccc2)c2ccccc2)c(C)c1 | . | -4 | . | 2 | 8 | . | .
